Experimental data reported in article PMC4336329 (PLoS ONE, 2015).
Among all 310,000 compounds or so, about 14,000 (4.5%) showed an effect of 50% or more. The effect is printed as a negative number. The list comes from a sample in which strong results are over-represented; it also holds similar structures and randomly drawn compounds.

Biological target: human ether-à-go-go-related gene (hERG) potassium channel (human, UniProt Q12809)
Assay: primary screen, population patch clamp on CHO cells stably expressing hERG; higher = less effect of the substance
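Also: peak tail current of the secondary pulse compared with the same well before compound.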

Sequence of human ether-à-go-go-related gene (hERG) potassium channel (Q12809 whole entry, looked up): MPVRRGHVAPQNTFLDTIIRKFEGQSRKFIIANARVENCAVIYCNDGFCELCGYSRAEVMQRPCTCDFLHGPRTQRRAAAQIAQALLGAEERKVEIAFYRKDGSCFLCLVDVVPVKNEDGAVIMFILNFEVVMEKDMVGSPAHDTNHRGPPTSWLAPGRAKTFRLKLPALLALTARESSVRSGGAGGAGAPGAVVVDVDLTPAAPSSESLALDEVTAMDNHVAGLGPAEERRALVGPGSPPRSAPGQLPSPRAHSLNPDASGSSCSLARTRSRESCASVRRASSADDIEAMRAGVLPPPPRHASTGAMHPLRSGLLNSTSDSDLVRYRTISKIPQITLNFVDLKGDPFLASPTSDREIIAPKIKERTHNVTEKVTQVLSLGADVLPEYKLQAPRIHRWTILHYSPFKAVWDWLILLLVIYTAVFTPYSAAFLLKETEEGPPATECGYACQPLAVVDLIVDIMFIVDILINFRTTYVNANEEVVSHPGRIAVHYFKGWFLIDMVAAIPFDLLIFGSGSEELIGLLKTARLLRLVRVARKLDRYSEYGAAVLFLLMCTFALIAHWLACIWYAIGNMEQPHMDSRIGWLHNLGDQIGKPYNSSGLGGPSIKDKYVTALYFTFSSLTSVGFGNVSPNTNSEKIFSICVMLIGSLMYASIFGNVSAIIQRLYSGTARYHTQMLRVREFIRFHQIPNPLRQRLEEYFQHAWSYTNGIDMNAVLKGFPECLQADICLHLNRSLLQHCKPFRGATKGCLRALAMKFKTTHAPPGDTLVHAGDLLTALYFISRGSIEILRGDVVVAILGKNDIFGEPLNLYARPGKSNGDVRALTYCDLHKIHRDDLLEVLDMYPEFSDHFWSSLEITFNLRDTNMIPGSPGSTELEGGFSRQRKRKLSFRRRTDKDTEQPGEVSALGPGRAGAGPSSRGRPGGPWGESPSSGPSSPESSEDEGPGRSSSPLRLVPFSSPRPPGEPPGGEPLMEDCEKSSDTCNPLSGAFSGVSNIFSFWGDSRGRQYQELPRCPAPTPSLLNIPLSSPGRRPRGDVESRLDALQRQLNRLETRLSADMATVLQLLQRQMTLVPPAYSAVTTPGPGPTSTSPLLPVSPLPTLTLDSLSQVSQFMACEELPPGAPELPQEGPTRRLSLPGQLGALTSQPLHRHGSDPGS

SMILES	hERG current change (%, negative = inhibition) at 10uM [%]
Cc1nnc(NC(=O)c2ccc(-c3ccc([N+](=O)[O-])cc3)o2)s1	-11.7
COC(=O)CSc1nnc(-c2ccc(NS(=O)(=O)c3ccccc3)cc2)o1	9.9
COc1ccc(-c2cccc(C(=O)Nc3ccc(C)cc3)c2)cc1	16.9
Nc1nc(CN2CCN(Cc3ccccc3)CC2)nc(Nc2ccccc2)n1	-66.2
CCOC(=O)C1(CC2CCCCO2)CCN(Cc2nc3ccccc3[nH]2)CC1 (centres unmarked)	-19.5
Cc1cc(C)c(CN2CCC(n3nccc3NC(=O)CCOc3ccccc3)CC2)cc1C	-26.1
COc1ccc(OCc2cc(C(=O)N3CCN(C4CCCC4)CC3)no2)c(Cl)c1	-29.6
Cc1ccc(S(=O)(=O)Oc2ccc(C(c3c(C)[nH][nH]c3=O)c3c(C)[nH][nH]c3=O)cc2)cc1	-1.83
O/N=C/c1ccccc1OCc1ccc(Cl)cc1	5.5
CCC(C)n1c(-c2cccs2)nc2nc3ccccc3nc21 (centres unmarked)	-4.95
COc1ccccc1-c1ccc(C(=O)O)o1	7.06
CCOc1cccc2sc(N(CCN(C)C)C(=O)c3ccc4ccccc4c3)nc12.Cl	-51.5
c1ccc2c(-c3nnc4n3CCCCC4)cc(-c3ccncc3)nc2c1	-48.7
CCOc1ccnc(OCC)c1Br	28.3
Cc1ccc(Cl)cc1N1CCN(C(=O)C2CCN(c3nnc(-n4cccc4)s3)CC2)CC1	-16.4
Cc1cccc(CCN2C(Nc3ccccc3)=NC[C@@H]2CC(C)C)c1	-67.5
COc1ccc(CN2CCCC(C(=O)c3ccc(Cl)cc3)C2)cc1Cn1cccn1 (centres unmarked)	-83.9
O=C(COC(=O)c1ccccc1F)NNC(=O)c1ccccc1	8.17
Cl.OCCCN1CCN(CCCOc2ccccc2-c2ccccc2)CC1	-69.6
Cc1ccc([N+](=O)[O-])cc1NC(=O)CSc1nnc(C)n1CC1CCCO1 (centres unmarked)	-14.6
O=C(COc1ccc(-c2ccccc2)cc1)N/N=C/c1cccnc1	7.95
CC(=O)c1ccc(NC(=O)C2CCCN(C(=O)c3ccc(Cl)cc3)C2)cc1 (centres unmarked)	-29.7
O=C1CCN(Cc2ccc([N+](=O)[O-])cc2)CCN1[C@H](CO)c1ccccc1	-37.4
CC1(CCC(=O)N2CCCC(N3CCN(c4cccc(C(F)(F)F)c4)CC3)C2)CC1 (centres unmarked)	-61.5

SMILES	hERG current change (%, negative = inhibition) at 10uM [%]
Cc1cccc(N(CC(=O)N/N=C/c2ccccc2C(=O)O)S(C)(=O)=O)c1C	-28.9
Cn1c(=O)[nH]c(=O)c2c1nc(Br)n2CC(O)COc1ccc(Cl)cc1 (centres unmarked)	-63.6
COc1ccc(CNc2ccc3c(c2)nc(C)n3C)cc1	-31.9
Cc1ccc(C)c(NC(=S)N2CCC(NC(=O)C3CCCCC3)CC2)c1	4.41
O=C(NCCOc1ccc(Cl)cc1)c1cccc(S(=O)(=O)N2CCCC2)c1	-51.8
CCCCC(=O)N1CCCC(c2nc3c(nnn3Cc3cc(C)ccc3C)c(=O)[nH]2)C1 (centres unmarked)	-52.2
CCc1cccc(C)c1NC(=S)NCC(c1cccnc1)N(C)C (centres unmarked)	5.1
COc1ccc([N+](=O)[O-])cc1N(CC(=O)O)S(C)(=O)=O	13.7
CCn1ccnc1CN(C)Cc1nc(Cc2cccc(C(F)(F)F)c2)no1	-60.8
N#Cc1nc(-c2ccc(F)cc2)oc1N1CCCCC1	8.29
O=C(O)C(=O)O.Oc1ccccc1CN1CCN(C(c2ccccc2)c2ccccc2)CC1	17
CCc1cc(C(=O)c2ccc(OC)cc2)c(NC(=O)CN2CCCC2)s1	-12.4
NS(=O)(=O)c1cccc(NC(=O)c2cccnc2Oc2ccccc2)c1	12.7
CN(c1ccccc1)S(=O)(=O)c1cc(C(=O)OCC(N)=O)ccc1Cl	-4.09
CCC(C)NC(=O)C1CCC(CNS(=O)(=O)c2ccc3c(c2)N(C(C)=O)CCO3)CC1 (centres unmarked)	6.84
COc1ccc(OC)c(NC(=O)C(C)Oc2ccc(Br)cc2)c1 (centres unmarked)	5.96
Cc1ccc(NC(=S)N2CCN(S(=O)(=O)c3c(F)cccc3F)CC2)cc1C	-17.6
CCOC(=O)C1CCCN(CC(O)COc2ccc(OC)cc2C(C)(C)C)C1 (centres unmarked)	-61.4
Cc1ccccc1OCC(=O)O/N=C(\N)Cc1cccs1	5.34
COc1cccc(CN2CCN(C(=O)c3ccc(-c4ccccc4)cc3)CC2)c1OC.O=C(O)C(=O)O	-5.41
COc1cccc(CN2CCN(c3ncccn3)CC2)c1OC	-3.3
CCOc1ccc(-n2c(SCC(N)=O)nnc2-c2cccnc2)cc1	-5.57
COc1ccc(-c2[nH]ncc2CNCCc2ncccc2C)cc1F	-41.7
